Out of some 2,100 compounds screened, about 670 (32%) were called active. Not shown: some 50% with an inconclusive outcome. Calls come from the whole dose curve; as a rule, active = well fitted inhibition curve with a large enough effect; inconclusive = small, poorly fitted or top-dose-only effect; inactive = no such curve, though single readings can be large or run the other way. Some of the results follow.
assay: CMV-Luciferase Counterscreen for Inhibitors of ATXN expression; settings: HEK-293 CMV-luciferase reporter, luminescence, 24 h; series mostly up to 57.5 µM; note: nearly all actives have a fitted effect of over 55% in size
Source text: PI: Daniel Scoles Ph.D. University of Utah School of Medicine, Salt Lake City, Utah MLPCN Grant: NS073009 Spinocerebellar ataxia type 2 (SCA2) is a multisystem neurodegenerative disease caused by a dominantly acting mutation leading to expansion of a polyQ domain in the ataxin-2 protein (ATXN2). SCA2 patients develop progressive ataxia and later lose function in other neuronal systems. Prominent parkinsonian signs develop in some patients. Like many neurodegenerative disorders, no symptomatic or disease-modifying treatments are known. The primary objective of the proposed research is to identify compounds inhibiting ATXN2 expression and to test them for efficacy in SCA2 mouse models. We have developed a cell-based assay paired with an in vivo mouse model using identical luciferase expression constructs. This approach takes advantage of an ATXN2-luciferase transgene, with the luciferase gene flanked by the upstream and downstream portions of the ATXN2 gene. Here we describe a 5-7 dose quantitative high thoroughput screen (qHTS) for compounds lowering ATXN2 expression. We screened the NIH Molecular Libraries Small Molecule Repository (MLSMR) and NCGC's mechanistically annotated (MIPE) and drug repurposing (NPC) collections of compounds for lowering expression of an ATXN2-luciferase reporter in HEK-293 cells. The assay is a multiplexed cell viability assay to ensure target reduction in the absence of cytotoxicity. Secondary qHTS assays included a CMV-luciferase reporter expressed in HEK-293 cells as well as a biochemical assay using recombinant luciferase to detect inhibitors of the reporter enzyme. Compounds that inhibit ATXN2 expression but is not cytotoxic were selected for confirmatory and secondary screens.
PROTOCOL TABLE (as described by Inglese J, Shamu CE and Guy RK. 2007) SEQUENCE No. (e.g., 1, 2, 3, etc.); PARAMETER (e.g., Cells, Incubation, Reagent, etc.); VALUE; DESCRIPTION. 1; Cells; 4 uL; white, solid bottom, 1536-well Greiner assay plate. 2; Incubation; 2 hr; 37 degree C in 5% humidified CO2. 3; Compounds; 23 nL; Kalypsis pintool (Wako USA) equipped with a 1536-well pin head. 4; Incubation; 24 hr; 37 degree C in 5% humidfified CO2. 5; Reagent; 1 uL; Gly-Phe-7-Amino-4-trifluoromethylcoumarin. 6; Incubation; 30 min; 37 degree C in 5% humidfified CO2. 7; Detection; Fluorescence; Viewlux plate reader (PerkinElmer). 8; Reagent; 3 uL; SteadyGlo luciferase solution (Promega). 9; Incubation; 5 min; room temperature. 10; Detection; Luminescence; ViewLux plate reader (PerkinElmer). NOTES (numbers refer to Sequence numbers above) 1. HEK-293 cells expressing CMV-luciferase reporter (designated as SC cells) were suspended in phenol-red free DMEM and dispensed in assay plates using a Multidrop Combi dispenser (Thermo Fisher Scientific). 2. Assay plates were incubated. Evaporation was prevented by covering assay plates with metal lids containing holes to allow gas diffusion. 3. Compounds were added in a dose response manner with the final concentrations of 57, 11.4, 2.28, 0.46, 0.091, 0.018, 0.0037 uM. Vehicle-only plates, with DMSO being pin-transferred to columns 5-48, were inserted uniformly at the beginning and the end of each library to monitor and record any shifts in assay performance. 5. 125 uM Gly-Phe-7-Amino-4-trifluoromethylcoumarin (MP Biomedicals) working concentration was used at a final concentration of 25 uM. 7. To assess cell viability; the assay plates were read using the ViewLux high-throughput CCD imager (PerkinElmer), wherein single end-point fluorescence measurement was acquired (excitation 405/10; emission 540/25 nm). 8. Detection reagent SteadyGlo Luciferase (Promega) was added to the assay plate. 10. Luminescence is then measured on the ViewLux imager equipped with a clear emission filter using a 2 sec exposure. […]
% is set by controls: 0 for no effect and ±100 for the full control effect; potency is the fitted concentration of half-maximal effect.

Row | Compound | Potency | activity change, negative = inhibition
1 | Cc1cccc(N(CC(O)CON=C2c3ccccc3-c3ccccc32)S(C)(=O)=O)c1 (centres undefined) | 25.1 µM (active) | –
2 | c1ccc(-c2cccc(-c3ccccn3)n2)nc1 | – | 72.5% [at 11.4 µM] (inactive)
3 | O=c1oc2ccccc2c(O)c1Cc1cc(Cl)c2cccnc2c1O | 10 µM (active) | –
4 | Cn1nnnc1Sc1ncnc2scc(-c3ccc[nH]3)c12 | 20 µM (active) | –
5 | Cc1ccc2c(Cl)cc(Cl)c(O)c2n1 | 8.91 µM (active) | –
6 | CC(=O)Oc1ccc(C23c4ccccc4C2(OC(C)=O)c2cc(OC(C)=O)ccc23)cc1 (centres undefined) | 25.1 µM (active) | –
7 | Cc1nnc(N/N=C/c2ccccn2)[nH]c1=O | 1.78 µM (active) | –
8 | COc1ccc(/C(N)=N/OC(=O)N2CCOCC2)cc1 | – | 20.7% [at 11.4 µM] (inactive)
9 | CCOc1cc(C=C(C(=O)OC)C(=O)OC)ccc1OCc1ccc([N+](=O)[O-])cc1 | 25.1 µM (active) | –
10 | O=C(C1CCC(CNS(=O)(=O)c2cccs2)CC1)N1CCN(c2ccc(F)cc2)CC1 (centres undefined) | 4.47 µM (active) | –
11 | CCn1c2ccccc2c2cc(C3C(C#N)=C(N)Oc4n[nH]c(COC)c43)ccc21 (centres undefined) | 2.82 µM (active) | –
12 | COc1ccc(CC(=O)Nc2nc(-c3ccc(OC)c(OC)c3)cs2)cc1OC | 3.55 µM (active) | –
13 | CN(CC(=O)NCc1ccc(F)cc1)CC(=O)Nc1ccc(Cl)c(C(F)(F)F)c1 | 17.8 µM (active) | –
14 | COc1ccc(C(=O)N/N=C/c2cc(Br)ccc2O)cc1OC | 2.51 µM (active) | –
15 | O=C(N/N=C/c1c(O)ccc2ccccc12)c1ccc(CO)nc1 | 8.91 µM (active) | –
16 | O=C(Nc1cccc(S(=O)(=O)C(F)F)c1)c1ccc(Cl)c(S(=O)(=O)N2CCOCC2)c1 | 15.8 µM (active) | –
17 | O=C(Nc1nc(-c2ccc(F)c(F)c2)cs1)Nc1ccc(F)cc1F | – | 6.09% [at 11.4 µM] (inactive)
18 | COc1ccc(S(=O)(=O)Nc2ccc(F)cc2)cc1N(C)S(=O)(=O)c1ccc(Cl)cc1 | 10 µM (active) | –
19 | COc1ccc(S(=O)(=O)N(C)C)cc1NC(=O)C1CCN(c2ncnc3sc(C)c(C)c23)CC1 | 10 µM (active) | –
20 | C/C(=N\N=C(N)N)c1ccc(Cl)cc1Cl | inactive | –
21 | Cc1ccc(C(=O)CN2C(=O)c3ccccc3S2(=O)=O)cc1 | 0.398 µM (active) | –
22 | COc1ccc(OC)c(C(=O)/C=C/c2ccccc2C(F)(F)F)c1 | – | -8.72% [at 11.4 µM] (inactive)
23 | CN[C@H]1C[C@H]2c3[nH]c4ccc(-c5ccc(OC)cc5)cc4c3CCN2C(=O)[C@H]1[C@H](C)O | 3.55 µM (active) | –
24 | C=CCc1cccc(/C=N/NC(=O)CCC(=O)Nc2ccc(F)cc2)c1O | 3.98 µM (active) | –
25 | Cc1nc(N=C(N)N)nc2c(C)cccc12 | inactive | –
26 | CC(C)(C)c1nnc(N/N=C/c2ccccc2O)n(N)c1=O | 1.26 µM (active) | –
27 | COc1cc2nc(CN(C)Cc3ccc(SC)cc3)[nH]c(=O)c2cc1OC | inactive | –

Row | Compound | Potency | activity change, negative = inhibition
28 | NC(c1csc(Nc2nccc(C(F)(F)F)n2)n1)C1CCCCC1 (centres undefined) | – | 13.2% [at 11.4 µM] (inactive)
29 | OC(c1cc(-c2cccc(Cl)c2)nc2ccccc12)C1CCCCN1 (centres undefined) | 22.4 µM (active) | –
30 | Oc1c(Cl)cc(Cl)cc1/C=N/Nc1ncc(Br)cn1 | 2 µM (active) | –
31 | Nc1ccc2cc3[nH]c4cc(N)ccc4c3nc2c1 | – | -29.2% [at 11.4 µM] (inactive)
32 | Oc1c(CN2CCCCC2)ccc2cccnc12 | 12.6 µM (active) | –
33 | N#CC1=C(N)N2C(=C(C#N)C1c1cccc(Br)c1)Nc1ccccc12 (centres undefined) | 3.55 µM (active) | –
34 | CC(C)(CO)NCc1c(OCc2ccc(Cl)cc2)ccc2ccccc12 | inactive | –
35 | Cc1cc(C)c(S(=O)(=O)/N=C2\C=C(Nc3ccc(C(=O)O)cc3)C(=O)c3ccccc32)c(C)c1 | 1.58 µM (active) | –
36 | CCCCCn1c(=O)c2ccccc2n2c(CCl)nnc12 | 25.1 µM (active) | –
37 | Cc1cc(/C=N/n2cnnc2)c(C)n1-c1ccc(OCc2ccc(Cl)cc2Cl)cc1 | 12.6 µM (active) | –
38 | CC(=O)N(C1=C(Cl)C(=O)c2ccccc2C1=O)C1CCCCC1 | 12.6 µM (active) | –
39 | COc1cc2c3nnc(-c4ccc(F)cc4)c-3cn(Cc3ccccc3F)c2cc1OC | – | 65% [at 11.4 µM] (inactive)
40 | COCCNC(=O)c1cccc(Nc2nc(-c3ccccc3)c3cc(Cl)ccc3n2)c1 | 15.8 µM (active) | –
41 | Cn1nnnc1Sc1ncnc2scc(-c3ccsc3)c12 | 11.2 µM (active) | –
42 | NS(=O)(=O)c1ccc(CCNC(=O)c2cc(-c3ccccn3)nc3ccc(Br)cc23)cc1 | inactive | –
43 | Cn1c(CO)cnc1S(=O)(=O)Cc1ccc([N+](=O)[O-])cc1 | inactive | –
44 | CN(Cc1ccccc1)C1=CC(=[N+]2CCCC2)CC(C)(C)C1 | 0.447 µM (active) | –
45 | CC1(C(=O)Nc2cnc3ccccc3c2)CCN1C(=O)c1ccccc1CCc1ccccc1 (centres undefined) | 28.2 µM (active) | –
46 | Cc1ccc(-c2cn(-c3ccc(OC(F)F)cc3)c3[n+]2CCCCC3)cc1 | 12.6 µM (active) | –
47 | CC(C)(C)c1ccc(Oc2ccc(N)cn2)cc1 | 3.98 µM (active) | –
48 | CC(=O)NC(c1cccs1)c1cc([N+](=O)[O-])c2cccnc2c1O (centres undefined) | 10 µM (active) | –
49 | O=C1CCCC(O)=C1C=NCc1ccccc1 | – | 6.36% [at 11.4 µM] (inactive)
50 | O=C(CN1CCOCC1)N/N=C/c1c(O)ccc2ccccc12 | 8.91 µM (active) | –
51 | CC[C@]12c3[nH]c4ccc(Cl)cc4c3CCN1C(=O)[C@@H](CC(=O)NCC13CC4CC(CC(C4)C1)C3)C[C@@H]2C(=O)N1CCN(C(=O)C2CC2)CC1 | 14.1 µM (active) | –
52 | CCCC(=O)NC(c1ccc(OC)cc1)c1ccc2cccnc2c1O (centres undefined) | 3.16 µM (active) | –
53 | CC(=O)Nc1cc(-c2ccc(C(=O)NC3CC3)cc2)cn2c(-c3cccc(C(C)=O)c3)cnc12 | inactive | –
54 | O=C(CCN1C(=O)C2CC=CCC2C1=O)Nc1nc(-c2ccc(F)c(F)c2)cs1 (centres undefined) | inactive | –

— PubChem BioAssay AID1745847 (National Center for Advancing Translational Sciences (NCATS), 2022)
